Inconclusive results are not listed. A call without a number means that no potency is given here. Active and inactive are the calls of the source. Unless noted, the call rests on the fitted dose curve; in most records, active means well fitted curve in the direction sought with a large enough effect; inconclusive means small, poorly fitted or top-dose-only effect, or another doubt; inactive means no such curve, though single readings can be large; an effect the other way counts as inactive or inconclusive. Where a SMILES comes first, the peptide text is derived from it. Bridges are numbered along the chain shown (N, C = ends). [ ]: non-standard residue; d: D form. hArg = N=C(N)NCCCC[C@H](N)C(=O)O; Mpa = O=C(O)CCS
Legend:
[1] = qHTS to identify inhibitors of the type 1 interferon - major histocompatibility complex class I in skeletal muscle: primary screen against the NCATS Pharmaceutical Collection (AID 1347407);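 further: luminescence of HiBiT knocked into endogenous HLA-B as interferon-induced MHC class I level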
How it was run: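 Compounds […] were added to CRISPR-engineered HLA-B-HiBiT C25cl48 human myoblasts with 4.0 ng/ml IFN-beta. After 24 hrs at 37 C, cells were lysed and HiBiT luminescence measured.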

[2] = target: Protein phosphatase 1D (Homo sapiens) (UniProt O15297); test: RapidFire Mass Spectrometry qHTS Assay for Modulators of WT P53-Induced Phosphatase 1 (WIP1) (AID 1347424); further: series mostly up to about 63 µM
How it was run: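 RapidFire MS readout of dephosphorylated VEPPL-S-QETFS product, with 1 uM isotope-labelled peptide standard. Reaction: 10 nM WIP1, 2 uM phosphopeptide substrate, 5 min, room temperature, after 1 h compound preincubation; stopped with 0.5% formic acid.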

[3] = target: Protein phosphatase 1D (Homo sapiens) (UniProt O15297); test: Rhodamine-PBP qHTS Assay for Modulators of WT P53-Induced Phosphatase 1 (WIP1) (AID 1347425)
How it was run: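 Read-out: Rhodamine-PBP fluorescence (ex 525/em 598 nm) for released Pi, read each minute for 11 min after adding 10 uM VEPPL-pS-QETFS; signal taken as f1 minus pre-substrate f0. Enzyme 5 nM WIP1 with 1 hr room-temperature compound preincubation.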

[4] = Primary qHTS for inhibitors of La Crosse Virus (LACV) - induced cell death in SH-SY5Y cells (AID 1508616);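 further: top concentration of the series differs between compounds; higher means more rescue of cells from virus-induced death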
How it was run: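 Screening measures cell viability in LACV-infected SH-SY5Y cultures. Compound was added before virus (0.01 MOI), and ATP was detected by luminescence 6 days later.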

[5] = target: Calcium and integrin-binding protein 1 (Homo sapiens) (UniProt Q99828); test: Primary qHTS for Identification of Calcium Integrin Binding Protein 1 (CIB1) Competitor (AID 1508620);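 further: GST tagged CIB1 binding a fluorescein labelled alphaIIb integrin peptide tracer; top concentration of the series differs between compounds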
How it was run: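 Fluorescence polarization competition: GST-tagged CIB1 (1 uM final) preincubated with compound 15 min at room temperature, then FITC-labelled alphaIIb peptide (100 nM final) added. After 15 min at room temperature, polarization read at Ex 480/Em 540.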

[6] = Primary qHTS for small molecule stabilizers of the endoplasmic reticulum resident proteome: Secreted ER Calcium Modulated Protein (SERCaMP) assay (AID 1508630)
How it was run: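 The SH-SY5Y reporter protocol was run at 3 concentrations up to 38.3 uM (primary) or 11 concentrations (follow-up): 16 h compound, 100 nM thapsigargin for 4 h, then extracellular luciferase luminescence.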

[7] = A High-Content qHTS Against Drug Library for the Identification of Small Molecules that Inhibit DYT1 Early Onset Primary Dystonia-Associated Cell Pathology (AID 1645839; calls by dose curve; further: series mostly up to about 46 µM)
How it was run: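 Cells were seeded and left for 24 h, then dosed with compound alongside tetracycline induction of mutant EGFP-TorsinA. They were incubated for 48 h, fixed in 4% paraformaldehyde, permeabilized and imaged for mislocalization (%pathology) and cell count.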

[8] = target: Cytochrome P450 2D6 (Homo sapiens) (UniProt P10635); test: Cytochrome P450 family 2 subfamily D member 6 (CYP2D6) small molecule antagonists: luciferase biochemical (cell-free) qHTS assay (AID 1645840; active means well fitted curve in the direction sought with a large enough effect in the repeat runs; an effect the other way counts as inactive or inconclusive; further: nearly all actives have a fitted effect of over 55% in size; further: potency means the concentration at half of the fitted maximal effect; on activity change, negative = inhibition: series mostly up to about 57 µM)
How it was run: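 P450-Glo CYP2D6 system: proluciferin substrate converted by enzyme to luciferin, read by luminescence proportional to activity. Enzyme-substrate mix with compound 10 min at room temperature, then NADPH regeneration 1 h before detection reagent.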

[9] = Primary qHTS for inhibitors of nuclear receptor binding SET domain protein 2 (NSD2) in an isogenic RCH-ACV NSD2 p.E1099K mutant (9B) (AID 1645876); further: nearly all actives have a fitted effect of over 70% in size
[10] = Primary qHTS for inhibitors of nuclear receptor binding SET domain protein 2 (NSD2) in an RCH-ACV wild type WT cells (2C) (AID 1645877); further: nearly all actives have a fitted effect of over 70% in size
[11] = target: Cytochrome P450 2C9 (Homo sapiens) (UniProt P11712); test: Cytochrome P450 family 2 subfamily C member 9 (CYP2C9) small molecule antagonists: luciferase biochemical (cell-free) qHTS assay (AID 1645842; active means well fitted curve in the direction sought with a large enough effect in the repeat runs; an effect the other way counts as inactive or inconclusive; further: series mostly up to about 57 µM; nearly all actives have a fitted effect of over 55% in size)
How it was run: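 P450-Glo CYP2C9 system: proluciferin substrate with enzyme in mix containing 0.4% BSA, 10 min at room temperature, then NADPH regeneration solution added and incubated 1 h at 37C. Detection reagent stopped reaction; luminescence read after 20 min as RLU.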

[12] = target: Cytochrome P450 3A4 (Homo sapiens) (UniProt P08684); test: Cytochrome P450 family 3 subfamily A member 4 (CYP3A4) small molecule antagonists: luciferase qHTS assay (AID 1645841; active means well fitted curve in the direction sought with a large enough effect in the repeat runs; an effect the other way counts as inactive or inconclusive; further: nearly all actives have a fitted effect of over 45% in size)
How it was run: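 P450-Glo CYP3A4 enzyme with proluciferin substrate preincubated 10 min with compound at room temperature, then NADPH regeneration 1 h. Luciferin detection reagent added for 20 min; luminescence recorded. Ketoconazole positive control.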

Calcium and integrin-binding protein 1 (Homo sapiens), sequence (Q99828 whole entry, looked up): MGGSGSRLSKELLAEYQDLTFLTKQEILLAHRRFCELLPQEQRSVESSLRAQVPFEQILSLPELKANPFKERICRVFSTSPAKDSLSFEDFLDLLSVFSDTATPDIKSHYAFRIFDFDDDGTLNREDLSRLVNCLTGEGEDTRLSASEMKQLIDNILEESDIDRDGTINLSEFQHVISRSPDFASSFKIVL
Cytochrome P450 2C9 (Homo sapiens), sequence (P11712 whole entry, looked up): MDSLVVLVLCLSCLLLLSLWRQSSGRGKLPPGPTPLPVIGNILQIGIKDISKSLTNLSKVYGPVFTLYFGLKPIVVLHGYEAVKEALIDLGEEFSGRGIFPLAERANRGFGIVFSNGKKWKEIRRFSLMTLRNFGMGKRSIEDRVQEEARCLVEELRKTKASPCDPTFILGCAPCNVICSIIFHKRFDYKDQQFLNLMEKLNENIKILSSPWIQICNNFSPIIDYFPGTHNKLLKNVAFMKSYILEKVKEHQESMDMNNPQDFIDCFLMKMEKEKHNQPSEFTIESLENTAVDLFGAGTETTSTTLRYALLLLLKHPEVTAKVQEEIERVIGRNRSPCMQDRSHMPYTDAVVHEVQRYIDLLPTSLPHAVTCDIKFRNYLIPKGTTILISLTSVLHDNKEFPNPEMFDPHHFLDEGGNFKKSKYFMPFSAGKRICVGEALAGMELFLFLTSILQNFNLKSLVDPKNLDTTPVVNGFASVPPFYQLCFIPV
Protein phosphatase 1D (Homo sapiens), sequence (O15297 whole entry, looked up): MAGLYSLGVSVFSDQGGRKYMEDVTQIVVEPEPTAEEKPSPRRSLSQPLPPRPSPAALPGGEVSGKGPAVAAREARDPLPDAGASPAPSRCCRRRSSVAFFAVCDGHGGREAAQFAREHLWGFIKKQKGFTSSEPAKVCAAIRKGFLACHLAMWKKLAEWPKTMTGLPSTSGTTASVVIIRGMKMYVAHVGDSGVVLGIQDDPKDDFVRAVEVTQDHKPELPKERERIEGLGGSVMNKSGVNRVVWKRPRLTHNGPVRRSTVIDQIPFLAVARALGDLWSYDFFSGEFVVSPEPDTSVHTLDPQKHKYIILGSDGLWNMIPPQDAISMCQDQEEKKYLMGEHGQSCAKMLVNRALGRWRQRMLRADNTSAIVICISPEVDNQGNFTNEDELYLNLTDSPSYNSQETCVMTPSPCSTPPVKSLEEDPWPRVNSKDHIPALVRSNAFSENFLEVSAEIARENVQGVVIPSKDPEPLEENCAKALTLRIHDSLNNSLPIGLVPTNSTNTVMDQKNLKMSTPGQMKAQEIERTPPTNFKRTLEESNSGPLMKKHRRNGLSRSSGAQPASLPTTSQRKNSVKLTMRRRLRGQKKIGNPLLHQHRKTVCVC
Cytochrome P450 2D6 (Homo sapiens), sequence (P10635 whole entry, looked up): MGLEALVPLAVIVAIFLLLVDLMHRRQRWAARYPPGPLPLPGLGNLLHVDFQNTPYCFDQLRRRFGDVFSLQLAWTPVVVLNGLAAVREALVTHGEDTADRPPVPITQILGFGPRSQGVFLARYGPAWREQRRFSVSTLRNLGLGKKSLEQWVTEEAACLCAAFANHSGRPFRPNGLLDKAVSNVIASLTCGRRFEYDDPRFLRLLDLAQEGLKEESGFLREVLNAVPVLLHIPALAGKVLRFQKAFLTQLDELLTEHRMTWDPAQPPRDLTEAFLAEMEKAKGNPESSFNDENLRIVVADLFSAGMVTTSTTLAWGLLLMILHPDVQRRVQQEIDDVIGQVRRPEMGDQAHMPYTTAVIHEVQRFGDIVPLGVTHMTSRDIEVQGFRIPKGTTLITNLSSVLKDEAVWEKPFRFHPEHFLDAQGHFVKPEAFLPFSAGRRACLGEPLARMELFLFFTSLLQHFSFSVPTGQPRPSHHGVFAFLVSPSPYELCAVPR
Cytochrome P450 3A4 (Homo sapiens), sequence (P08684 whole entry, looked up): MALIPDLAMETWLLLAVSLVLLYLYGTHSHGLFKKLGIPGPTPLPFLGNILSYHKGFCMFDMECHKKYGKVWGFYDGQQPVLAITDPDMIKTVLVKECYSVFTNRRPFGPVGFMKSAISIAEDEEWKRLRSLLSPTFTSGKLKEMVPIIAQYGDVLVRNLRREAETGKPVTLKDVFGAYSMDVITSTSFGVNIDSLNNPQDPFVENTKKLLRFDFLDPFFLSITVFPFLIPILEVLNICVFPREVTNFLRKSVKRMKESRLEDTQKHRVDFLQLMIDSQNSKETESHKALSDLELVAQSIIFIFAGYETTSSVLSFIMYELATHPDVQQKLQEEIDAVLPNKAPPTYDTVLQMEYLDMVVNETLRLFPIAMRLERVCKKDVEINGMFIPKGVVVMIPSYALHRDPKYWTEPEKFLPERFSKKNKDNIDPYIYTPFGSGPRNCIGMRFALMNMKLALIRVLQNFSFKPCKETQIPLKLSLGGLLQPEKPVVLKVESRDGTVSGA

Row | Compound | outcome [1] | outcome [2] | outcome [3] | outcome [4] | outcome [5] | outcome [6] | Potency [7] | Potency [8] | Potency [9] | Potency [10] | Potency [11] | outcome [12] | activity change, negative = inhibition [1] | activity change, negative = inhibition [2] | activity change, negative = inhibition [3] | activity change [4] | % pathology change, negative = correction [7]
1 | CCOC(=O)[C@H](CCc1ccccc1)N[C@@H](C)C(=O)N1Cc2cc(OC)c(OC)cc2C[C@H]1C(=O)O | inactive | inactive | inactive | inactive | inactive | inactive | inactive | inactive | inactive | inactive | – | – | – | – | – | – | –
2 | O=C(O)c1ccccc1C(=O)Nc1ccc(S(=O)(=O)Nc2nccs2)cc1 | inactive | inactive | inactive | inactive | inactive | inactive | inactive | inactive | inactive | inactive | – | – | – | – | – | – | –
3 | CN1C(C)(C)CCCC1(C)C | inactive | inactive | inactive | inactive | inactive | inactive | inactive | 3.89 µM (active) | inactive | inactive | – | – | – | – | – | – | –
4 | Cn1c([N+](=O)[O-])cnc1COC(N)=O | inactive | inactive | inactive | inactive | inactive | inactive | inactive | inactive | inactive | inactive | – | – | – | – | – | – | –
5 | Cc1cc(=O)[nH]c(=S)[nH]1 | inactive | inactive | inactive | inactive | inactive | – | inactive | inactive | – | – | inactive | – | – | – | – | – | –
6 | NC(=O)[C@@H]1CSSCCC(=O)N[C@@H](CCCCN=C(N)N)C(=O)NCC(=O)N[C@@H](CC(=O)O)C(=O)N[C@@H](Cc2c[nH]c3ccccc23)C(=O)N2CCC[C@H]2C(=O)N1 ([Mpa][hArg]GDWPC-NH2; disulfide 1-7) | inactive | inactive | inactive | inactive | inactive | – | inactive | inactive | – | – | – | – | – | – | – | – | –
7 | O=C(O)c1cc(=O)c2ccccc2o1 | inactive | inactive | inactive | inactive | inactive | inactive | – | inactive | inactive | inactive | inactive | inactive | – | – | – | – | –
8 | CC1CC(OC(=O)c2ccccc2O)CC(C)(C)C1 (stereo not given) | inactive | inactive | inactive | inactive | inactive | inactive | inactive | – | inactive | inactive | inactive | – | – | – | – | – | –
9 | O=C(O)CCCc1ccccc1 | inactive | inactive | inactive | inactive | inactive | inactive | inactive | – | inactive | – | inactive | – | – | – | – | – | –
10 | Cc1ccsc1/C=C/C1=NCCCN1C | inactive | inactive | inactive | inactive | inactive | inactive | inactive | – | inactive | inactive | – | – | – | – | – | – | –
11 | CC(C)=CCC/C(C)=C/CO | inactive | inactive | inactive | inactive | inactive | inactive | inactive | – | inactive | inactive | – | – | – | – | – | – | –
12 | CCN(CC)CCOC(=O)C(c1ccccc1)c1ccccc1 | inactive | inactive | inactive | inactive | inactive | inactive | inactive | 1.95 µM (active) | inactive | inactive | – | – | – | – | – | – | –
13 | CCCNC(C)C(=O)Nc1c(C)csc1C(=O)OC (stereo not given) | inactive | inactive | inactive | inactive | inactive | inactive | inactive | – | inactive | inactive | inactive | – | – | – | – | – | –
14 | O=C(O)c1ccc(OCCCOc2ccc(C(=O)O)cc2)cc1 | inactive | inactive | inactive | inactive | inactive | – | inactive | 12.3 µM (active) | inactive | – | inactive | – | – | – | – | – | –
15 | Nc1ncnc(Nc2ccccc2)n1 | inactive | inactive | inactive | inactive | inactive | inactive | inactive | inactive | inactive | inactive | – | – | – | – | – | – | –
16 | Cc1ccc(S(=O)(=O)NC(=O)NC2CCCCC2)cc1 | inactive | inactive | inactive | inactive | inactive | inactive | inactive | inactive | inactive | inactive | – | – | – | – | – | – | –

Row | Compound | outcome [1] | outcome [2] | outcome [3] | outcome [4] | outcome [5] | outcome [6] | Potency [7] | Potency [8] | Potency [9] | Potency [10] | Potency [11] | outcome [12] | activity change, negative = inhibition [1] | activity change, negative = inhibition [2] | activity change, negative = inhibition [3] | activity change [4] | % pathology change, negative = correction [7]
17 | CC(C)C[C@@H](N)C(=O)O | inactive | inactive | inactive | inactive | inactive | inactive | inactive | – | inactive | inactive | – | – | – | – | – | – | –
18 | CCOc1ccc(C(=O)OCCN(CC)CC)cc1 | inactive | inactive | inactive | inactive | inactive | inactive | inactive | 2.72 µM (active) | inactive | inactive | – | – | – | – | – | – | –
19 | Cc1cc(OI)c(C(C)C)cc1-c1cc(C(C)C)c(OI)cc1C | inactive | inactive | inactive | inactive | inactive | inactive | inactive | – | inactive | – | – | – | – | – | – | – | –
20 | N[C@@H](Cc1ccc(O)cc1)C(=O)O | – | – | – | – | inactive | – | – | – | – | – | – | – | -1.9% [at 9.18 µM] (inactive) | 3.61% [at 12.6 µM] (inactive) | 8.22% [at 11.5 µM] (inactive) | 20.5% [at 0.858 µM] (inactive) | -10.7% [at 9.22 µM] (inactive)
21 | C[N+]1(C)CCCC(OC(=O)C(O)(c2ccccc2)c2ccccc2)C1 (stereo not given) | inactive | inactive | inactive | inactive | inactive | – | inactive | 12.3 µM (active) | inactive | – | inactive | – | – | – | – | – | –
22 | C/C(=C(\CCO)SS/C(CCO)=C(\C)N(C=O)Cc1cnc(C)nc1N)N(C=O)Cc1cnc(C)nc1N | inactive | inactive | inactive | inactive | inactive | inactive | inactive | – | inactive | inactive | inactive | – | – | – | – | – | –
23 | CN[C@@H]1[C@H](O)[C@H](NC)[C@H]2O[C@@]3(O)C(=O)C[C@@H](C)O[C@H]3O[C@@H]2[C@H]1O | inactive | inactive | inactive | inactive | inactive | inactive | inactive | – | inactive | inactive | inactive | – | – | – | – | – | –
24 | CC(=O)N1C[C@H](O)C[C@H]1C(=O)O | inactive | inactive | inactive | inactive | inactive | – | inactive | inactive | – | – | inactive | – | – | – | – | – | –
25 | CCCNC(C)(C)COC(=O)c1ccccc1 | inactive | inactive | inactive | inactive | inactive | inactive | inactive | – | inactive | inactive | – | – | – | – | – | – | –
26 | Cc1c(I)c(=O)n(-c2ccccc2)n1C | inactive | inactive | inactive | inactive | inactive | – | inactive | inactive | inactive | inactive | inactive | – | – | – | – | – | –
27 | NS(=O)(=O)c1ccc(C(=O)O)cc1 | inactive | inactive | inactive | inactive | inactive | – | inactive | inactive | inactive | inactive | inactive | – | – | – | – | – | –
28 | COc1ccc(Cc2cnc(N)nc2N)cc1OC | inactive | inactive | inactive | inactive | inactive | – | inactive | inactive | inactive | inactive | inactive | – | – | – | – | – | –
29 | NCC1CCC(C(=O)Oc2ccc(CCC(=O)O)cc2)CC1 (stereo not given) | inactive | inactive | inactive | inactive | inactive | – | inactive | inactive | inactive | inactive | inactive | – | – | – | – | – | –
30 | NC(=O)N[C@@H](CCC(=O)O)C(=O)O | inactive | inactive | inactive | inactive | inactive | – | inactive | inactive | inactive | inactive | inactive | – | – | – | – | – | –
31 | C/C=C1\[C@H]2C=C(C)C[C@]1(N)c1ccc(=O)[nH]c1C2 | inactive | inactive | inactive | inactive | inactive | – | inactive | inactive | inactive | inactive | – | – | – | – | – | – | –

— PubChem BioAssay (NCATS)
